# From publication PMC4336329 (PLoS ONE, 2015)
# Out of some 310,000 compounds screened, about 14,000 (4.5%) showed an effect of 50% or more. Effects have a minus sign here. The sample as a whole holds a higher share of strong results than the screen did.
# Molecular target: human ether-à-go-go-related gene (hERG) potassium channel (human, UniProt Q12809)
# Assay: primary screen, population patch clamp on CHO cells stably expressing hERG; higher = less effect of the substance
# 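Note: peak tail current of the secondary pulse compared with the same well before compound.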
# Sequence of human ether-à-go-go-related gene (hERG) potassium channel (Q12809 whole entry, looked up): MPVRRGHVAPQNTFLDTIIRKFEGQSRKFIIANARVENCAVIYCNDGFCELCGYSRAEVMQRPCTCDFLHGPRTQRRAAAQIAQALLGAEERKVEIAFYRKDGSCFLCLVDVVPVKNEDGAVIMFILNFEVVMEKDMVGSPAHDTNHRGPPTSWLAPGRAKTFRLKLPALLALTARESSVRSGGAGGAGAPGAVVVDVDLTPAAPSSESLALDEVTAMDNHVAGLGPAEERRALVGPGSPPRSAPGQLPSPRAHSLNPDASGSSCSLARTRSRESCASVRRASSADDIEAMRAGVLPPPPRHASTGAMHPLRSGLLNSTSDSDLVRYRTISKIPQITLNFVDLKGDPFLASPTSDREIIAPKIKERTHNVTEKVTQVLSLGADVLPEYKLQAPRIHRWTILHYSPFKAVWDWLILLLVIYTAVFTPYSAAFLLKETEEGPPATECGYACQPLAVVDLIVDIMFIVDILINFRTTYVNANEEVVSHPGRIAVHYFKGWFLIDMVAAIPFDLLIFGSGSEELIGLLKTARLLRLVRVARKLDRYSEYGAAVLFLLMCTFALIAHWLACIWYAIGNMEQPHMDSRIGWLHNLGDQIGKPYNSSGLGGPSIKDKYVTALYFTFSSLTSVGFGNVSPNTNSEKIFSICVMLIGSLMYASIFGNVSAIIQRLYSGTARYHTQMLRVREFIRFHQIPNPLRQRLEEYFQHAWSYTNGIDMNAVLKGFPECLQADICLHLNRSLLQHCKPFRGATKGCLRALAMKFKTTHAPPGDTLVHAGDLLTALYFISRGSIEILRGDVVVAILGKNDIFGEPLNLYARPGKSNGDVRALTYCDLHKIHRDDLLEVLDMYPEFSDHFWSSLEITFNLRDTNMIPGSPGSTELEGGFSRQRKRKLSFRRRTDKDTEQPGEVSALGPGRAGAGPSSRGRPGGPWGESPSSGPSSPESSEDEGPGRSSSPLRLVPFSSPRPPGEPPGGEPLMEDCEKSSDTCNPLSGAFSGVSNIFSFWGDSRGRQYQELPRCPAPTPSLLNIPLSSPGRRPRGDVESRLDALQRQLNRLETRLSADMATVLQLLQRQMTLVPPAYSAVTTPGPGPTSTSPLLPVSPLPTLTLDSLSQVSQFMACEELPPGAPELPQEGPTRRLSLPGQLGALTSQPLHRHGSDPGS
row,SMILES,"hERG current change (%, negative = inhibition) at 10uM [%]"
1,Cc1[nH]c(C)c2c(=O)[nH]ncc12,16.6
2,CCOc1ccc(C(=S)N2CCOCC2)cc1,-13.2
3,O=C(NCC1CCOCC1)c1ccc2nc(Cc3cccc(Cl)c3)oc2c1,-12.8
4,Cc1cc(OCC(=O)Nc2ccc(OCc3ccccc3)cc2)nc(C(C)C)n1,3.36
5,O=C(CCc1ccccc1)NNC(=O)Cc1ccc(Cl)cc1,13.1
6,C/C=C/c1ccc(OCC(=O)N2CCc3cc(OC)c(OC)cc3C2)c(OC)c1,-12.4
7,COC(=O)c1ccc(CSc2nc3c(cnn3-c3ccc(F)cc3)c(=O)[nH]2)o1,13.1
8,CCCNc1c(NS(=O)(=O)c2ccc(OC)c(OC)c2)c(=O)oc2ccccc12,-74.1
9,Cl.Clc1ccc(OCc2nnc(SCCN3CCCCC3)n2Cc2ccco2)cc1,-75.9
10,COc1ccc(CCN(C)C2CCCN(C(=O)CCC(F)(F)F)C2)cc1OC (stereo not drawn),-52
11,O=C(CN1CCC(C(=O)c2ccc(F)cc2)CC1)NCc1ccccc1F,-39.6
12,O=C(CSc1nnnn1-c1ccccc1)Nc1ccc(Cl)cn1,2.66
13,CSc1ccc(NC(=O)NCCCN2CCC(Cc3ccccc3)CC2)cc1,-75.9
14,CCOc1ccc(NC(=O)CN(C)C(=O)c2c(-c3c(F)cccc3Cl)noc2C)cc1OCC,-3.83
15,Cc1ccc(C)c(NC(=O)c2cccc(Oc3ccc([N+](=O)[O-])cc3Cl)c2)c1,-4.21
16,CCCn1ncc(CN2CCC(n3nccc3NC(=O)c3ccccc3Cl)CC2)c1C,-75.8
17,CN(C)CCN(C(=O)c1ccc(S(=O)(=O)N(C)C)cc1)c1nc2cc3c(cc2s1)OCCO3.Cl,-40.7
18,CC(=O)Nc1ccc(S(=O)(=O)N(C)c2ccc(O)cc2)cc1,2.53
19,COc1ccc(N2CCN(CCNC(=O)Nc3cc(Cl)ccc3Cl)CC2)cc1,15.6
20,CC(C)(C)c1csc(CS(=O)(=O)c2ccccn2)n1,-6.8
21,COc1ccc(CCNC(=S)Nc2ccc(S(=O)(=O)Nc3ncccn3)cc2)cc1OC,21.2

row,SMILES,"hERG current change (%, negative = inhibition) at 10uM [%]"
1,CC(C)CNc1nc(N)c([N+](=O)[O-])c(N2CCCCCC2)n1,-0.987
2,c1ccc(CC(Nc2ccccn2)c2ccccc2)cc1 (stereo not drawn),-52.8
3,COc1ccc(C2/C(=C(\O)c3ccc4c(c3)OCCO4)C(=O)C(=O)N2CCCN(C)C)cc1 (stereo not drawn),17
4,Cc1ccc(NC(=O)/C(=C/c2cccs2)NC(=O)c2ccco2)cc1,6.71
5,C/C(=N\NC(=O)CN1CCN(S(=O)(=O)c2ccc(C)cc2)CC1)c1cccnc1,-46.9
6,COc1ccc(NS(=O)(=O)c2ccc(C)c(C(=O)N(C)CC(=O)Nc3cccc(OC)c3)c2)cc1,-9.42
7,O=C(NCc1cccnc1)c1cccn2c(=O)c3sccc3nc12,-63.2
8,Cc1ccc(C)c(NC(=O)Cc2nc(CCl)cs2)c1,-14.1
9,O=C(COC(=O)CNC(=O)c1ccc(F)cc1)Nc1cccc(S(=O)(=O)N2CCCC2)c1,-12
10,c1ccc(CCNc2nc(-c3ccncc3)nc3ccccc23)cc1,3.71
11,Cc1ccc(S(=O)(=O)c2nc(S(C)(=O)=O)sc2N2CCC(C(N)=O)CC2)cc1,7.6
12,O=C(Cc1ccccc1)NCC(=O)N1CCN(c2ccccc2)CC1,5.93
13,O=C(c1ccc(-n2cncn2)c([N+](=O)[O-])c1)N1CCN(S(=O)(=O)c2c(F)cccc2F)CC1,-56.8
14,CCCCCc1cc(=O)oc2c(C(CCN(CC)CC)c3cc(OC)c(OC)c(OC)c3)c(OC)cc(OC)c12 (stereo not drawn),-38.2
15,CN(C)CCNC(=S)Nc1cccc(Cl)c1,-27
16,COc1ccc(/C=C/C(=O)Oc2cccc(/C=N/NC(=O)COc3c(C)cccc3C)c2)cc1,11.8
17,CCO[C@@H]1OC(C(=O)NCc2nc3ccccc3[nH]2)=C[C@H](c2csc3ccccc23)[C@H]1CCCO,-34.1
18,CCn1c(NCc2ccc3c(c2)OCO3)nc2ccccc21,-38.5
19,CN(Cc1ccccc1)C(=S)NC(=O)c1cccs1,8.32
20,COc1cccc(N2CCN(CC(=O)Nc3ccc(-n4cnnn4)cc3)CC2)c1,7.28
21,COc1ccc(CCNC(=O)/C(=C/c2cccnc2)NC(=O)c2ccccc2)cc1,-47.2

row,SMILES,"hERG current change (%, negative = inhibition) at 10uM [%]"
1,O=C(COC(=O)CCSc1ccccc1Cl)NCc1ccco1,6.44
2,CC1CCN(CCCNC(=O)CN2CCN(Cc3ccc(Cl)cc3)C2=O)CC1,-55.2
3,Cc1cccc(OCC(=O)N2CCN(C(=O)Cc3ccccc3)CC2)c1,-13.2
4,O=S(=O)(/N=C(/c1ccccc1)N1CCOCC1)c1ccc(F)cc1,23.7
5,COc1ccccc1/C=C1\SC(=O)N(CC(=O)N(C)C2CCS(=O)(=O)C2)C1=O (stereo not drawn),11.5
6,CCCCOc1ccc(C(=O)Nn2cnnc2)cc1,-0.225
7,Cc1nnc(NCCc2ccccc2)c2ccccc12,-18.1
8,CC1CCCCN1C(=O)c1cc2nc(-c3ccccc3)cc(-c3ccccc3)n2n1 (stereo not drawn),-14.5
9,COc1ccc(CC(=O)Nc2ccc(F)c(Cl)c2)cc1S(=O)(=O)N1CCOCC1,-46.1
10,CC(=O)c1cccc(NC(=O)CSc2ccc(-c3ccccn3)nn2)c1,-13.6
11,CCOC(=O)c1nc(C)n(-c2cc(OC)c(Cl)cc2Cl)n1,5.95
12,O=C(NCCO)Nc1ccc(Cl)cc1,27.7
13,COc1ccccc1N1CCN(C(=O)C(C)N(c2ccccc2)S(C)(=O)=O)CC1 (stereo not drawn),5.64
14,CCc1ccc(NC(=O)C(=O)NCCN2CCN(C(=O)c3ccco3)CC2)cc1,-67
15,Cc1ccccc1N1C(=O)C(Oc2ccc(Cl)cc2)C1CNC(C)(C)C (stereo not drawn),-39.5
16,CC(C)CNc1nc(NC(C)(C)C)nc(Oc2ccc(=O)[nH]n2)n1,9.66
17,O=C(NCCCn1ccnc1)/C(=C/c1cccnc1)NC(=O)c1ccco1,4.25
18,Cn1ccnc1C(=O)C1CCCN(Cc2cn[nH]c2-c2ccc(-c3ccccc3)cc2)C1 (stereo not drawn),-67.9
19,CCCCOc1ccc(NC(=O)CSc2nnnn2C)cc1,-2.43
20,COc1ccc(S(=O)(=O)N2Cc3ccccc3CC2C(=O)O)cc1 (stereo not drawn),-13.1
21,O=C(c1ccc(-c2ccc([N+](=O)[O-])cc2)o1)N1CCCCC1,-58.4

row,SMILES,"hERG current change (%, negative = inhibition) at 10uM [%]"
1,Cc1cc2c(ncn2C)c(NS(=O)(=O)c2ccc(Cl)cc2)c1C,-1.18
2,Cc1cccc(NC(=O)CSCC(=O)Nc2cc(Cl)ccc2N2CCN(C)CC2)c1,-72.8
3,O=C(O)/C=C/C(=O)N1CCN(Cc2ccc3c(c2)OCO3)CC1,4.54
4,COc1cccc(CNc2nc3ccccc3n2CCN2CCCCC2)c1OC,-63.6
5,CCOC(=O)C1C(=O)C=C(c2ccc([N+](=O)[O-])cc2)CC1c1ccccc1 (stereo not drawn),-63.5
6,CCC1CCCCN1C(=O)C(=O)c1cn(CC(=O)N(CC)CC)c2ccccc12 (stereo not drawn),21
7,Cn1cc(Cl)nc1C(O)c1ccccc1 (stereo not drawn),7.21
8,CC1CCCN(CCCNC(=O)c2ccc(CS(=O)(=O)Cc3cccc(Cl)c3)o2)C1 (stereo not drawn),-40.7
9,O=C(Cc1ccc(S(=O)(=O)N2CCOCC2)s1)NCCC(c1ccccc1)c1ccccc1,-54.8
10,O=C(Cn1cc2c(n1)CCCC2)Nc1ccccc1Br,1.06
11,Cc1cc(O)cc(=O)n1Cc1ccccc1,12
12,Cc1ccc(C)c(-c2cc(C(=O)Nc3cccc(C(=O)O)c3)c3ccccc3n2)c1,20.3
13,Nc1cc(=O)[nH]c(SCC(=O)NCC2CCCO2)n1 (stereo not drawn),1.45
14,Cn1c(Cl)nc2c1c(=O)n(Cc1cccc(Br)c1)c(=O)n2C,-35.3
15,Cc1ccc(C(=O)NNC(=O)CSc2nnc(-c3ccncc3)n2C)cc1,24.9
16,CCCn1cc(SCC(=O)NCC2CCCO2)c2ccccc21 (stereo not drawn),4.17
17,CCN(CC)S(=O)(=O)c1cccc(N=Nc2sc(N)nc2C)c1,-12.8
18,Cc1noc(/C=C/c2ccccc2F)c1S(=O)(=O)N1CCC(C(=O)N2CCN(C)CC2)CC1,-19.5
19,COc1ccc(/C=C/c2nc3sc4c(c3c(=O)o2)CCC4)cc1,4.28
20,Nc1nc(-c2ccc3c(c2)NC(=O)CO3)cs1,15.5
21,CC1CC(C)CN(CCCNC(=O)c2cc3c(s2)-c2ccccc2OC3)C1 (stereo not drawn),-70.2
